Assay outcomes (PubChem)
Shown are actives, neighbours in structure and some others; about 19% of the full set was active somewhere.
TDP1 cell CPT: qHTS for Inhibitors of human tyrosyl-DNA phosphodiesterase 1 (TDP1): qHTS in cells in presence of CPT; Potency, µM (top dose mostly 46.2 µM), for the others: top-dose activity change, negative = growth inhibition, actives largely listed as inhibitors; AID 686979, 2013; 420,000 tested, 12% active; chicken DT40 Tdp1-/-;hTDP1 cells + 20 nM CPT, ATP luminescence, 48 h; also: potency is read from the fitted curve at half-maximal effect; nearly all actives have a fitted effect of over 55% in size
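Chicken DT40 Tdp1-/- cells complemented with human TDP1, 400 cells/well, exposed to compounds plus 20 nM camptothecin for at least 48 h at 37 C; viability read as ATP content by CellTiter-Glo luminescence.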
IL1B secr inh: qHTS for Inhibitors of Inflammasome Signaling: IL-1-beta AlphaLISA Primary Screen; THP-1 LPS/ATP IL-1B secretion, AlphaLISA, 16 h; stronger effect = lower value; activity change, % at 57.5 µM; 360,000 tested, 4.7% active; in the data active = activity change below about -50%; inconclusive = mostly about -30% to -49%
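Secreted IL-1B measured by AlphaLISA bead assay after 16 h compound exposure of THP-1 cells; compounds (final up to 57.5 uM) added 1 h before LPS (250 ng/mL) and ATP (1.25 mM) stimulation; lower signal means less secretion.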
TDP1 cell noCPT: qHTS for Inhibitors of human tyrosyl-DNA phosphodiesterase 1 (TDP1): qHTS in cells in absence of CPT. DT40 Tdp1-/- hTDP1 cells, no CPT, ATP luminescence, 48 h. Potency, µM (highest dose often 46.2 µM), for inactives: at the top dose activity change, negative = growth inhibition, usual class: inhibitors. 420,000 tested, 15% active. AID 686978, 2013; also: potency is read from the fitted curve at half-maximal effect; nearly all actives have a fitted effect of over 55% in size
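Growth kinetics read by CellTiter-Glo luminescence after ≥48 hr at 37 °C. Cells: DT40 Tdp1-/- stably carrying human TDP1, 400 per well, compound exposure in the absence of CPT (DMSO vehicle).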
HT1080 IDH1KD tx: qHTS for induction of synthetic lethality in tumor cells producing 2HG: qHTS for the HT-1080-IDH1KD cell line; 360,000 tested, 2% active; HT-1080 IDH1 knockdown viability, ATP luminescence, 48 h; Potency, µM (highest dose often 46.1 µM), for inactives: at the top dose activity, negative = toxicity, most hits filed as cytotoxic;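 also: potency is read from the fitted curve at half-maximal effect; 0% = DMSO wells and -100% = cell-free medium wells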
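Cytotoxicity counter-line: IDH1KD HT-1080, 48 h, CellTiter-Glo. Curves classed by r2, magnitude and activity.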
HT1080NT lethal: qHTS for induction of synthetic lethality in tumor cells producing 2HG: qHTS for the HT-1080-NT fibrosarcoma cell line; HT-1080-NT fibrosarcoma viability, CellTiter-Glo ATP luminescence, 48 h; Potency, µM (series often up to 46.1 µM), for the others: top-dose activity, negative = less viability, actives largely listed as cytotoxic; 360,000 tested, 1.6% active;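 also: NT is the 2HG producing partner of a matched IDH1 knockdown line; potency is read from the fitted curve at half-maximal effect; 0% = DMSO-treated cells and -100% = media-only wells without cells; nearly all actives have a fitted effect of over 55% in size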
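Read-out is CellTiter-Glo luminescence after 10 minutes at room temperature, following 48 hours' compound treatment of HT-1080-NT cells (750 cells/well, RPMI, 5% FBS, 37 degrees C).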
* hit, by the source's call; ? = inconclusive; / = not tested or not shown; ! = not active in a repeat; [ ] = another dose, or the depositor's remark. Unless noted, calls follow the shape of the dose curve; as a rule, active = well fitted curve in the direction sought with a large enough effect; inconclusive = small, poorly fitted or top-dose-only effect, or another doubt; inactive = no such curve, though single readings can be large; an effect the other way counts as inactive or inconclusive. Unless noted, % is scaled to controls: 0 for no effect and ±100 for the full control effect.

SMILES	TDP1 cell CPT	IL1B secr inh	TDP1 cell noCPT	HT1080 IDH1KD tx	HT1080NT lethal
Cc1cc(C)c(C#N)c(SCC(=O)c2ccc(Cl)cc2Cl)n1	?	-93*	16µM*	?	?
CC(NCC(O)COc1ccc2ccccc2c1)c1ccccc1 (configuration not stated)	16µM*	-94*	16µM*	13µM*	18µM*
COc1ccc(-c2nc(CS(=O)(=O)CC(=O)NCc3ccccc3OC)c(C)o2)cc1	-11%	-8	-7%	-1%	-4%
Cn1c(Oc2ccc3c(c2)OCO3)nc2c1c(=O)n(Cc1ccccc1)c(=O)n2C	?	-14	?	10%	12%
Cc1nnn(C23CC4CC(CC(CC(=O)Nc5ccc(C)c(C)c5)(C4)C2)C3)n1	-18%	-28	?	-9%	-2%
COCCNC(=S)NC1CC2CCCC(C1)N2Cc1cccs1 (configuration not stated)	-1%	12	-12%	21%	-6%
CCCC1=Nc2cc(C(=O)N3CCC(C(N)=O)CC3)ccc2Sc2ccccc21	-17%	0	-11%	-7%	-5%
O=C(COC(=O)CCc1ccccc1)Nc1cc([N+](=O)[O-])ccc1F	-3%	2	10%	-9%	-10%
Cc1c2cnn(CC(=O)NCc3ccccc3)c(=O)c2c(C)n1Cc1cccc(Cl)c1	4.6µM*	/	3.3µM*	/	/
O=C(C[n+]1cc(Br)cc2ccccc21)c1ccc(Cl)cc1	?	-9	18µM*	?	-29%
CC1CCN(C(=O)CSc2nnc(-c3ccccc3F)o2)CC1	-3%	32	-25%	2%	18%
Cc1cccc(CN2C(=O)CSc3ccc(C(=O)NC4CC4)cc32)c1	0.73µM*	-4	?	-7%	-13%
Cc1ccc(C)c(NC(=O)CSc2n[nH]c(-c3ccncc3)n2)c1	-7%	0	-20%	13%	12%
CCc1nc2ccc(C(=O)Nc3cccc(OC)c3)cn2c1N(CC)CCOC	13µM*	-17	18µM*	14%	-8%
Cc1cc(C)nc(SCC(=O)N2CCc3ccccc32)n1	-15%	-9	-4%	5%	5%
CCOC(=O)C1=C(c2ccccc2)NC(SCC(=O)Nc2ccc(C)cc2)=C(C#N)C1c1ccco1 (configuration not stated)	?	-3	?	?	?
Cc1c(NC(=O)Nc2ccc(Br)cc2F)sc2nc3n(c(=O)c12)CCC(C)CC3 (configuration not stated)	3.7µM*	/	?	/	/
CCCN1CCC(=O)N([C@H](CSc2ccc(Br)cc2)Cc2ccccc2)CC1	?	-9	?	-24%	-27%
O=C(CSc1nnnn1C1CCCCC1)N1CCc2ccccc21	-18%	14	-16%	6%	0%
CCc1ccccc1Oc1nc(NCc2ccccc2)nc2ccsc12	?	37	?	?	?
O=[N+]([O-])c1ccc(Cl)c(S(=O)(=O)/N=C(/c2ccccc2)N2CCOCC2)c1	-1%	22	0%	2%	1%
COc1ccccc1CCNC(=O)C(=O)NCC(c1cccnc1)N1CCN(c2ccccc2)CC1 (configuration not stated)	12µM*	/	12µM*	/	/
COc1ccc(NS(=O)(=O)c2ccc3oc(SC)nc3c2)cc1	12µM*	-14	9.2µM*	-23%	-8%
COc1ccc2nc(C)cc(NCc3cccc(C(F)(F)F)c3)c2c1	15µM*	-96*	13µM*	16µM*	23µM*
Cc1ccc(CN(C)C(=O)c2ccccc2NC(=O)c2ccccc2)o1	?	0	-9%	2%	2%
SMILES	TDP1 cell CPT	IL1B secr inh	TDP1 cell noCPT	HT1080 IDH1KD tx	HT1080NT lethal
CCN(Cc1ccccc1)C1CCN(Cc2ccc(SC)cc2)CC1	?	-72*	?	-2%	-30%
CS(=O)(=O)c1ccc(Cn2c3c(c4cc(F)cc(F)c42)CCC[C@H]3CC(=O)O)cc1	14%	/	-7%	/	/
COc1ccc(C(=O)CC(=O)C(=O)Nc2cccc(F)c2)cc1	?	-10	15µM*	-21%	-8%
CCc1c(N)nc(N)nc1Nc1ccc(C)c(C)c1	?	-8	15µM*	-23%	-15%
COC(=O)C1(Cc2cc(-c3cccnc3)no2)CCN(C(=O)OC(C)(C)C)CC1	?	10	?	10%	3%
Cc1ccccc1OCc1nnc(SCc2cc(=O)c3cc(F)ccc3[nH]2)n1C	13µM*	/	12µM*	/	/
Fc1ccc(NC(=S)Nc2ccc(Cl)cc2)cc1	?	-23	23µM*	-11%	?
C=CCNC(=O)NC(=O)CN1C(=O)NC(c2ccccc2)(c2ccccc2)C1=O	?	13	?	-6%	-2%
C[C@@H]1CN([C@H](C)CO)S(=O)(=O)c2ccc(C#Cc3ccccc3F)cc2O[C@@H]1CN(C)C(=O)Cc1ccccc1	15µM*	?	13µM*	?	?
CC1(O)C(c2ccccc2)=Nc2ccccc21 (configuration not stated)	?	30	?	-14%	-14%
C=CCc1cccc(/C=N/NC(=O)CNc2ccccc2OC)c1O	?	253	21µM*	18µM*	?
O=C(Nc1cccc(O)c1)c1noc2c1CCc1ccccc1-2	16µM*!	-83*	?	-28%	-26%
Fc1cccc(Nc2nc3ccccc3n3nnnc23)c1	?	46	?	-2%	-4%
CC1(C(=O)N/N=C/c2c(F)c(F)c(F)c(F)c2F)CC1(Cl)Cl (configuration not stated)	-20%	-100*	?	?	?
CCOC(=O)c1ccc2nc(C)cc(Nc3ccc(OC(C)C)cc3)c2c1	23µM*	/	18µM*	/	/
O=S1(=O)CCN(C2CCCC2)CC1	-5%	14	-16%	7%	10%
O=C([C@@H]1CC=C[C@@H]2CCN(C3CCCCC3)C(=O)[C@@H]21)N1CCOCC1	0%	/	-9%	/	/
N=c1c2c(ncn1Cc1ccco1)Oc1c(ccc3ccccc13)C2c1ccccc1 (configuration not stated)	?	?	?	?	16µM*
COc1cccc(-c2sc3ccc(OC)cc3c2C#CCCO)c1	26µM*	16	?	-17%	-14%
